In all, about 400,000 compounds went through this assay and about 2,100 (0.53%) were called active. Roughly 14% stayed inconclusive and do not appear here. No rule for the calls is given here. What follows is part of a selection rich in actives, with near analogues and random picks from the rest.

103 molecules from ChEMBL document CHEMBL1201862, “PubChem BioAssay data set” (2004) can be followed below.

Sequence of Ataxin-2 (Homo sapiens) (Q99700 whole entry): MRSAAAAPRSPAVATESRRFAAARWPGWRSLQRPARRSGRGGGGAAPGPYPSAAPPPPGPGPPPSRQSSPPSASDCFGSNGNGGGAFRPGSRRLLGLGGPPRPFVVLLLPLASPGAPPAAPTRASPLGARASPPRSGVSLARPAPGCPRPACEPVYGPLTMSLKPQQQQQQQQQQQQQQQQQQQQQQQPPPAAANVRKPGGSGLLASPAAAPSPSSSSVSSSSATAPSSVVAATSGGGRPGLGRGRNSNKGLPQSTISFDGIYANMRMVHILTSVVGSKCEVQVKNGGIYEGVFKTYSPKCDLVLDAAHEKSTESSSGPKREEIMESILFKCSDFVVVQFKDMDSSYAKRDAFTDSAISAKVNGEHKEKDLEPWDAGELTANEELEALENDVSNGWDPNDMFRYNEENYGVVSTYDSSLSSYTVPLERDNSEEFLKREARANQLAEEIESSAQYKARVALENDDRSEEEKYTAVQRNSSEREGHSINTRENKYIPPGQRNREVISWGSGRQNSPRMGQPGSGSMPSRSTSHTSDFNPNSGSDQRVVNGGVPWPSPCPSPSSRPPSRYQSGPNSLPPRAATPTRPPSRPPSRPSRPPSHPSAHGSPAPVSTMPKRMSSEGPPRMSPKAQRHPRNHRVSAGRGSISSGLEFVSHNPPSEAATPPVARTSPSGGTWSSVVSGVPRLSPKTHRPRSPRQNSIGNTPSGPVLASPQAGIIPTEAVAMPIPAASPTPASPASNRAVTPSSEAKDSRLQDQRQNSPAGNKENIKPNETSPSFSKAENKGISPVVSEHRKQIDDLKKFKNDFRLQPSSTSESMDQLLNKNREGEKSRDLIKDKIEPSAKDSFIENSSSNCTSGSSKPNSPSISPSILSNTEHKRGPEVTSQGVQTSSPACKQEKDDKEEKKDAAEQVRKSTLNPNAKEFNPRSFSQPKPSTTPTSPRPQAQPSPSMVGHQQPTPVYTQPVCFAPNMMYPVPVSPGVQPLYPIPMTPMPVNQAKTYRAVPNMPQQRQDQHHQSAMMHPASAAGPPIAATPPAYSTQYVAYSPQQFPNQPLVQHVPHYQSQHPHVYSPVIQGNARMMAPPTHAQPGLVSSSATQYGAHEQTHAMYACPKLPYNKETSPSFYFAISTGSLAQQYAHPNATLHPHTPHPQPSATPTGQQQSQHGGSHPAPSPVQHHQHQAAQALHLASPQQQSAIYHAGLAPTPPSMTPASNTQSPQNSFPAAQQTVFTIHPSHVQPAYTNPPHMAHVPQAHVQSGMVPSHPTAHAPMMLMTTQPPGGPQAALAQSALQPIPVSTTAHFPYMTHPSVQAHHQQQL

The test has as its target Ataxin-2 (Homo sapiens) (UniProt Q99700). The test can be described thus: qHTS for Inhibitors of ATXN expression. The test is classed as functional.
For the molecule `Cc1nc(-c2ccc(S(=O)(=O)Oc3ccc(Cl)cc3Cl)s2)cs1`, the Potency entry was “inactive”. In the case of `Sc1nc(-c2ccccc2)cn1/N=C/c1ccccc1Br` it was “inactive”; in that of `COc1ccc(NC(=O)c2sc3nc(N4CCOCC4)c4c(c3c2N)CCCC4)cc1`, “inactive”. As for `CC(=O)N1CCN(c2ccc(NC(=O)c3cccc(F)c3)cc2)CC1`, the entry is “inactive”; as for `COc1cccc(C(=O)/C=C/c2ccc(OCC#N)c(OC)c2)c1`, 31.6 µM (active). As for `CCC1CCCCN1Cc1nc2c(c(=O)n(C)c(=O)n2C)n1CCCc1ccccc1` (stereo not drawn), the entry is “inactive”; as for `CCC(C)Sc1nc(O)c2cnn(-c3ccc(F)cc3)c2n1` (stereo not drawn), “inactive”; as for `C=CCNC(=O)CSc1ncc2c(n1)-c1c(csc1SC)CC2`, “inactive”. As for `O=C(c1cccn2c(=O)c3cc(Cl)ccc3nc12)N1CCOCC1`, the Potency result was “inactive”. As for `O=C(NCCOc1ccccc1Cl)C(=O)c1c[nH]c2ccccc12`, the entry is “inactive”; as for `NC(=O)c1c(NC(=O)C2COc3ccccc3O2)sc2c1CCN(Cc1ccccc1)C2` (stereo not drawn), “inactive”; as for `C=C1C(=O)C2=CC1CCC(=O)C1(C)CCC(OC(C)=O)C(C)(C)C1CC2O` (stereo not drawn), 28.2 µM (active).

On to `CC(Nc1nc(-c2ccc(F)cc2)cs1)c1nc2cc(Cl)c(N3CCCCC3)cc2n1CCCO` (stereo not drawn), for which the Potency was 25.1 µM (active). Take `CCN(C(=O)COc1cccc2cccnc12)C1CCS(=O)(=O)C1` (stereo not drawn): the Potency result is “inactive”. As for `O=C(NCc1cccnc1)/C(=C\c1ccc(-c2ccc(Cl)c(Cl)c2)o1)S(=O)(=O)c1ccccc1`, the figure is 22.4 µM (active); as for `N#C/C(=C/c1cccn1-c1cccc(C(=O)O)c1)c1ccc(F)cc1`, “inactive”. As for `CC(=O)c1ccc(/N=c2\scc(C)n2C(C)C)cc1`, the entry is “inactive”; as for `CCN(Cc1ccccc1)C(=O)CSc1ccccc1C(=O)O`, “inactive”. In the case of `Nc1c(C(=O)c2ccccc2)sc2nsc(SCCN3CCOCC3)c12` it was “inactive”; in that of `O=S1(=O)C=C(Sc2nnc(-c3ccccc3)o2)c2ccccc21`, 11.2 µM (active).

As to `CCCc1nnc(SCC(=O)Nc2ccccc2F)o1`, the Potency result is “inactive”.

With `Cc1c2c(n3c(nc4ccccc43)c1C#N)N(CCN1CCOCC1)CC2`, the Potency entry is “inactive”. As for `O=C(CCl)Nc1cccc2ncccc12`, the figure is 31.6 µM (active); as for `O=C(Nc1cc[n+](-c2nc3ccccc3nc2[N-]S(=O)(=O)c2ccc(Cl)cc2)cc1)c1cccs1`, “inactive”; as for `C=CCn1/c(=N/C(=O)c2sc3ccccc3c2Cl)sc2cc(S(N)(=O)=O)ccc21`, 12.6 µM (active). With `Clc1ccc(-c2cn3nc4c(nc3n2)CCCC4)cc1`, the Potency entry is “inactive”. As for `Cc1c2c(n3c(nc4ccccc43)c1C#N)N(CCCN(C)C)CC2`, the entry is “inactive”; as for `CCOC(=O)c1c(NC(=O)c2ccc(S(=O)(=O)N3CCC(C)CC3)cc2)sc2c1CCN(C(C)C)C2`, “inactive”. In the case of `COc1cccc2sc(N(CCCN(C)C)C(=O)C(c3ccccc3)c3ccccc3)nc12` it was 39.8 µM (active); in that of `O=C1OCCN1C(=O)[C@H]1[C@H](c2ccccc2)C(c2cccc(Cl)c2)=NN1c1ccc(Br)cc1`, “inactive”. In the case of `C=C(C)c1nc(Oc2ccccc2)nc(Oc2ccccc2)n1` it was 33.6 µM (active); in that of `CCCCn1c(NC(C)=O)c(C#N)c2nc3ccccc3nc21`, “inactive”; in that of `COc1ccc(COc2ncnc3ccc(Br)cc23)cc1F`, “inactive”. On to `Cc1cc(C)cc(NC(=O)c2sc3nc(C)cc(C)c3c2N)c1`, for which the Potency result was “inactive”.

`Cc1ccc(N2C(=O)C3C(C(=O)c4ccccc4)=NN(c4ccccc4)C3C2=O)cc1` (stereo not drawn): the Potency entry was “inactive”.

With `Cc1cc(=O)oc2cc(OC(=O)c3ccco3)ccc12`, the Potency entry was “inactive”.

For `O=C(O)c1ccc(NS(=O)(=O)c2ccc(NC(=O)c3ccccc3Cl)cc2)cc1`, the Potency entry was “inactive”.

Regarding `CCOC(=O)/C(=C\c1ccc(Cl)cc1)c1nc(O)c2c(C)c(C)sc2n1`, the Potency was 39.8 µM (active). As for `Cc1cccc(COC[C@H](Cc2ccccc2)N2CCN(C(=O)c3cccc(Cl)c3)CCC2=O)c1`, the figure is 25.1 µM (active); as for `CC(C)(C)c1ccc(C(=O)NCCn2c(N)c(C#N)c3nc4ccccc4nc32)cc1`, “inactive”.

With `CCSC1=NCCN1S(=O)(=O)c1ccc2ccccc2c1`, the Potency result was “inactive”. As for `CNc1nc(N)c([N+](=O)[O-])c(NCC2CCCO2)n1` (stereo not drawn), the entry is “inactive”; as for `Oc1ccc(C23CC4CC(CC(C4)C2)C3)cc1O`, 39.8 µM (active).

Regarding `Nc1ccc2[nH]c(-c3ccc(-c4nc5cc(N)ccc5[nH]4)cc3)nc2c1`, the Potency entry is “inactive”. As for `CCc1nnc(NC(=O)c2sc3nc(C)cc(COC)c3c2N)s1`, the entry is “inactive”; as for `O=C(O)c1ccccc1Cc1nc(O)c2ccc(Cl)cc2n1`, “inactive”. For `Cc1cccc(NC(=O)CSc2nc3ccccc3c3nc(CCn4cncc4C)nn23)c1`, the Potency is 31.6 µM (active).

Consider `Cc1cc(C)cc(NC(=O)Cn2cc(C=O)c3ccccc32)c1`, for which the Potency result was “inactive”. Take `CC(=O)Nc1ccc(C(=O)Nc2ccncc2)cc1`: the Potency result is “inactive”. In the case of `COc1ccc2nc(O)c(C(=O)O)cc2c1` it was “inactive”; in that of `Nc1ccc2nc(-c3ccccc3)cnc2c1`, “inactive”. Take `COC(=O)c1ccc(NCc2c(O)ccc(O)c2Br)cc1Cl`: the Potency was 28.2 µM (active). Take `COc1ccccc1-c1cc(SC)c(C#N)c(=O)o1`: the Potency is 35.5 µM (active).

Turning to `O=C(/C=C/c1ccc([N+](=O)[O-])o1)NNC(=O)c1ccc(F)cc1`, the Potency was 7.08 µM (active). As for `Cc1oc(-c2ccccc2F)nc1C[S+]([O-])CC(=O)NCc1ccc(F)cc1` (stereo not drawn), the entry is “inactive”; as for `Cc1ccc(C(=O)O)cc1N1C(=O)c2cccc3c([N+](=O)[O-])ccc(c23)C1=O`, “inactive”; as for `O=C(Nc1ccc(NC(=O)C2CC2)nc1)c1cnccn1`, “inactive”.

On to `CCCc1nn(C)c(C(=O)Nc2ccc(Cl)cc2)c1Cl`, for which the Potency entry is “inactive”. As for `O=C1c2oc3ccc(Cl)cc3c(=O)c2C(c2ccccn2)N1CCCN1CCOCC1` (stereo not drawn), the entry is “inactive”; as for `CCS(=O)(=O)c1ncc(Cl)c(C(=O)Nc2ccccc2OC)n1`, 35.5 µM (active); as for `COCCN1C(=O)c2[nH]nc(-c3cc(C)ccc3O)c2C1c1ccc(C(C)C)cc1` (stereo not drawn), 39.8 µM (active).

Consider `CCOc1ccc(CCNC(=O)Cn2ncn3nc(-c4ccc(OC)cc4)cc3c2=O)cc1OCC`, for which the Potency entry was “inactive”. Regarding `Nc1c(C(=O)CSc2nnc(Nc3ccc(F)cc3)s2)c(=O)[nH]c(=O)n1C1CC1`, the Potency entry was “inactive”.

Turning to `Cc1c(CC(=O)NCc2ccccc2)c(=O)oc2c(C)c(O)ccc12`, the Potency entry is “inactive”. As for `NNc1nc2cccnc2n(CCNc2ncc(C(F)(F)F)cc2Cl)c1=O`, the entry is “inactive”. As for `COc1ccc(-n2cccc2/C=C/[N+](=O)[O-])cc1`, the figure is 31.6 µM (active); as for `N=c1c(C(=O)NCC2CCCO2)cc2c(=O)n3ccccc3nc2n1Cc1cccnc1` (stereo not drawn), “inactive”. In the case of `Fc1cccc(Cc2c(-c3ccco3)nc3ccc(Br)cn23)c1` it was 39.8 µM (active); in that of `CN(C)c1ccc(/C=N/N(CCO)C2=NS(=O)(=O)c3ccccc32)cc1`, “inactive”; in that of `Cc1ccc(C(=O)O)cc1-c1ccc(/C=C2\SC(=O)N(CC(=O)Nc3ccc4c(c3)OCO4)C2=O)o1`, “inactive”.

For the molecule `COc1cccc2c1C(=O)C=C(C)C2=O`, the Potency entry is “inactive”. In the case of `Cc1cc(Sc2ccc([N+](=O)[O-])cn2)ccc1Br` it was “inactive”. In the case of `CN(CC(=O)Nc1ccccc1Cl)C(=O)COC(=O)c1nc(Cl)c(Cl)c(Cl)c1Cl` it was 28.2 µM (active); in that of `O=C(NN=Cc1cc([N+](=O)[O-])ccc1O)c1cccc2ccccc12`, 33.6 µM (active).

As for `O=C(/C=C/c1ccc(Cl)c([N+](=O)[O-])c1)c1ccc(O)cc1`, the Potency was 28.2 µM (active). As for `Cc1ccc2c(c1)OC(c1ccc3c(c1)OCCO3)CC2=O` (stereo not drawn), the entry is “inactive”; as for `CCC[C@H](CN[C@@H](CNC)[C@H](C)CC)NCCc1cc(C(F)(F)F)cc(C(F)(F)F)c1`, 25.1 µM (active). In the case of `Cn1ccnc1C(=O)C1CCCN(Cc2c[nH]nc2-c2ccc(-c3ccccc3)cc2)C1` (stereo not drawn) it was “inactive”; in that of `CCCCCc1c(-c2cccc(OC)c2)ncn1CCc1ccccc1OC`, 31.6 µM (active); in that of `Cc1ccccc1-n1nnnc1SCc1cc(=O)n2ccsc2n1`, “inactive”. In the case of `Cc1ccc(C)c(-n2c3nc(=O)n(C)c(=O)c-3cc3ccccc32)c1` it was “inactive”; in that of `CCNC(=S)N1CCN(CCNC=C2C(=O)CC(C)(C)CC2=O)CC1`, “inactive”.

Regarding `CC(=O)Nc1ccc(/C(C)=N/Nc2nc(Nc3ccccc3)nc(N3CCOCC3)n2)cc1`, the Potency entry was “inactive”. In the case of `COc1ccc(F)cc1S(=O)(=O)Nc1cccc(-c2ccc(N3CCCCCC3)nn2)c1` it was 39.8 µM (active). As for `COc1cc(/C=C2\Oc3cc(O)ccc3C2=O)ccc1O`, the entry is “inactive”; as for `O=C(c1cnn(-c2ccccc2)c1)c1ccccc1O`, “inactive”; as for `CC(Sc1nnc(-c2cccnc2)o1)C(=O)NC1CCCCC1` (stereo not drawn), “inactive”. As for `O=S(=O)(Nc1nc2n(n1)C(c1ccc(F)cc1)C=C(c1ccccc1)N2)c1ccccc1` (stereo not drawn), the entry is “inactive”. With `COc1ccc(-c2c(C)c3ccc(O)c(CN4CCCCC4C)c3oc2=O)cc1OC` (stereo not drawn), the Potency entry was “inactive”. With `CCCCN(C)S(=O)(=O)c1ccc(C(=O)Nc2sc3c(c2C(N)=O)CC(C)(C)NC3(C)C)cc1`, the Potency result was “inactive”.

Consider `O=C(N/N=C/c1cn(Cc2ccccc2)c2ccccc12)c1ccncc1`, for which the Potency entry is “inactive”. In the case of `CCC(NC(=O)Nc1nnc(C(F)(F)F)s1)(C(F)(F)F)C(F)(F)F` it was 31.6 µM (active).

As for `CCOC(=O)c1cc2c(=O)n3ccccc3nc2n(Cc2ccco2)/c1=N/C(=O)c1ccc(OC)cc1`, the Potency result was “inactive”. In the case of `C#CCOCCOCCOCCNc1nc(N2CCN(C(=O)CCCCCCCCCCNC(=O)Cn3cc(C[C@@H](C)O)nn3)CC2)nc(N2CCN(C(=O)CCCCCCCCCCNC(=O)[C@@H]([C@H](C)CC)n3cc(CCCCCN)nn3)CC2)n1` it was 20 µM (active).

On to `Fc1ccc(-n2c(S)nnc2-c2ccc3ccccc3n2)cc1Cl`, for which the Potency entry is “inactive”.

As to `O=C(O)c1ccc(N/N=C/c2ccc(-c3ccc(Cl)cc3Cl)o2)cc1`, the Potency result was “inactive”.

For `CCCCNc1c(-c2ccc(OC)c(SC(C)CC)c2)nc2cnccn12` (stereo not drawn), the Potency entry is “inactive”. As for `COc1ccc(C(=O)c2sc(Nc3ccccc3)nc2C)cc1`, the entry is “inactive”; as for `O=C(CCN1C(=O)/C(=C\c2ccc(F)cc2)SC1=S)Nc1ccccc1`, “inactive”; as for `C=CCNC(=O)/C(C#N)=C/c1c(N2CCN(c3ccccc3)CC2)nc2c(C)cccn2c1=O`, “inactive”. As to `CCOc1nc2cnccc2n(CC(=O)Nc2ccc(C)c(C)c2)c1=O`, the Potency entry is “inactive”. As for `CC1Cc2ccccc2N1CC(=O)NC(=O)NC1CCCC1` (stereo not drawn), the Potency entry was “inactive”. Consider `CC(C)N1C(=O)S/C(=C\c2ccc(-c3ccc(Cl)c(C(=O)O)c3)o2)C1=O`, for which the Potency result is “inactive”.
